Results: PubChem BioAssay
This is one part of the list. Unmarked numbers belong to inactive results. Activity calls are given as the source filed them.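 How the source made its calls, unless noted: active means mean inhibition across replicates above a set limit taken from the earlier primary screen (cut at about 21% in these data); inactive means the rest.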

system: not listed separately; assay: BLA reporter readout interference – cell-based, fluorescence, artefact control for TLR9-MyD88 binding inhibitor project (AID 540251;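 active means mean inhibition above a 50% cutoff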;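 further: counterscreen of TLR9-MyD88 hits on CMV-driven BLA in CHO-K1 cells; 0% = DMSO alone and 100% = clavulanate blocking BLA; higher means less blue over green ratio so more BLA blockade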); settings: CHO-BLA cells, CCF4 FRET ratio, at 4.98 µM, active compounds read high

Row | SMILES | inhibition [%]
1 | COc1cc(/C=C(\C#N)c2nc3c(s2)CC(C)CC3)ccc1O (configuration not stated) | 17
2 | O=C(/C=C(O)/C=C/c1ccc(O)cc1)/C=C/c1ccc(O)cc1 | 42.9
3 | Nc1c(C(=O)c2cccs2)sc2nsc(SCCN3CCCCC3)c12 | 27.5

system: not listed separately; assay: CHO cell viability loss – luminescence, single concentration, cytotoxicity control for TLR9-MyD88 binding inhibitor project (AID 588336; in the data active means inhibition above about 11%); settings: TLR9-MyD88 CHO cells cytotoxicity, at 4.98 µM, active compounds read high

Row | SMILES | inhibition
4 | COc1cc(/C=C(\C#N)c2nc3c(s2)CC(C)CC3)ccc1O (configuration not stated) | 0.65%
5 | O=C(/C=C(O)/C=C/c1ccc(O)cc1)/C=C/c1ccc(O)cc1 | 6.33%
6 | Nc1c(C(=O)c2cccs2)sc2nsc(SCCN3CCCCC3)c12 | 10.9% (active)

target: Receptor-interacting serine/threonine-protein kinase 2 (Homo sapiens) (UniProt O43353); assay: inhibitors of RIPK2 association with NOD2 – fluorescence, CHO cells, BLA complementation, triplicate, confirmation (AID 624370); settings: CCF4 FRET, at 4.98 µM, active compounds read high;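 further: 0% = DMSO-only wells and the high end = clavulanate BLA-blocked wells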
Sequence (O43353 whole entry, looked up): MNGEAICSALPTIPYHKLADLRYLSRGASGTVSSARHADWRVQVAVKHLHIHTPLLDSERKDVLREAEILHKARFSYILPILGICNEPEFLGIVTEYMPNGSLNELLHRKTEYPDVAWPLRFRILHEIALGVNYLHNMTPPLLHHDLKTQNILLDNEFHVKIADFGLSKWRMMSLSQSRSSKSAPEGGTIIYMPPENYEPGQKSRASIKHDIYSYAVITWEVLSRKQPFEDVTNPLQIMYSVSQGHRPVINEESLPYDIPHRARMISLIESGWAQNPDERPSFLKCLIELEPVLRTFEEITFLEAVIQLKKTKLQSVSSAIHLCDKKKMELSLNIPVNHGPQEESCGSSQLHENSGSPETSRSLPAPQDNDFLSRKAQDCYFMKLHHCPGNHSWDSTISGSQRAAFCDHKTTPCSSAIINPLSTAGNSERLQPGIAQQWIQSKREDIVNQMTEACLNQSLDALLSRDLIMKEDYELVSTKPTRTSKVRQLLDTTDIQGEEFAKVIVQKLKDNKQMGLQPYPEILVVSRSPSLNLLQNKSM

Row | SMILES | inhibition
7 | COc1cc(/C=C(\C#N)c2nc3c(s2)CC(C)CC3)ccc1O (configuration not stated) | 29.5% (active)
8 | O=C(/C=C(O)/C=C/c1ccc(O)cc1)/C=C/c1ccc(O)cc1 | 64.2% (active)
9 | Nc1c(C(=O)c2cccs2)sc2nsc(SCCN3CCCCC3)c12 | 19.8%

system: not listed separately; assay: BLA reporter readout interference – cell-based, CHO-K1 CMV-bla, CCF4 FRET, fluorescence, artefact control for NOD2-RIPK2 interaction inhibitor project, confirmation (AID 624371;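 active means mean inhibition above the low-control mean inhibition plus three low-control SD, cut at about 11% in these data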;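 further: 0% = DMSO only wells and 100% = clavulanate high control wells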); settings: CCF4 FRET ratio, counterscreen, at 4.98 µM, active compounds read high

Row | SMILES | inhibition
10 | COc1cc(/C=C(\C#N)c2nc3c(s2)CC(C)CC3)ccc1O (configuration not stated) | 39.6% (active)
11 | O=C(/C=C(O)/C=C/c1ccc(O)cc1)/C=C/c1ccc(O)cc1 | 65.5% (active)
12 | Nc1c(C(=O)c2cccs2)sc2nsc(SCCN3CCCCC3)c12 | 36.9% (active)
